The text below walks through data of PubChem BioAssay (NCATS).

Structures are written as SMILES. “And” between values parts separate entries of the source, which are not always exact repeats. Equal values may be shown once. Inconclusive results are not listed. Unmarked numbers belong to inactive results. The source made the active and inactive calls. Calls come from the whole dose curve; as a rule, active = well fitted cell-killing curve with a large enough effect; inconclusive = small, poorly fitted or top-dose-only effect; inactive = flat fitted curve, though single readings scatter. *1 amine or outer side, *2 acyl side, *3 side chain or, on linkers, in order; H or OH if unused. Where a SMILES comes first, the peptide text is derived from it. Bridges are numbered along the chain shown (N, C = ends). [ ]: non-standard residue; d: D form. The star is where a group is joined. ξ: configuration not given here. ΔAla(3-NHCONH2) = NC(=O)NC=C(N)C(=O)O; X2 = NC1=NCCC(C(N[*:1])C(=O)[*:2])N1; ξβ3hOrn = NCCCC(N)CC(=O)*; Dap = NC[CH](N)C(=O)O
% is set by controls: 0 for no effect and ±100 for the full control effect; potency is the fitted concentration of half-maximal effect.

A short description of this assay: Cellular viability qHTS for adrenocortical cancer (ACC) cell line SW-13 (AID 1963989).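 For activity (max response): cells grown in serum-free medium with ITS supplement.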 Note: nearly all actives have a fitted effect of over 65% in size. To be noted: SW-13 ACC cells viability, CellTiter-Glo, 48 h; activity (max response): active compounds read low. Put shortly:
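Here, serum-free SW-13 cultures were dosed up to 46 uM. Following 48 h, ATP-dependent luminescence (CellTiter-Glo) reported viable cells, and logistic modeling produced IC50 values.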
Background: qHTS replaces the single test concentration by a dilution series.
Turning to `NCCCC(N)CC(=O)NCC1NC(=O)C(CO)NC(=O)C(N)CNC(=O)C(C2CCN=C(N)N2)NC(=O)C(=CNC(N)=O)NC1=O` (stereo not drawn) (H-[Dap]S[Dap](ξβ3hOrn)[ΔAla(3-NHCONH2)][X2]; lactam 1-C; configuration not given here), the activity (max response) was -2.59%.
On the same count and under the same terms, then `CC1(C)[C@@H](OC(=O)CCC(=O)O)CC[C@]2(C)[C@H]3C(=O)C=C4[C@@H]5C[C@@](C)(C(=O)O)CC[C@]5(C)CC[C@@]4(C)[C@]3(C)CC[C@@H]12`, with 2.49%.
Still for that read-out and setting: for `NCCNCCNCCNCCN` the value was 2.38%; for `CCCNC(C)C(=O)Nc1c(C)csc1C(=O)OC` (stereo not given), 8.19%.
`CC(C)C(=O)c1c(C(C)C)nn2ccccc12`: the activity (max response) is 11.5%.
Regarding `O=C(O)CC(O)C(=O)O` (stereo not given), the activity (max response) is 12.9%.
Turning to `CC[C@@]1(c2ccccc2)NC(=O)N(C)C1=O`, the activity (max response) was 8.31%.
Turning to `CC1(C)O[C@@H]2[C@@H](CO[C@@]3(COS(N)(=O)=O)OC(C)(C)O[C@@H]23)O1`, the activity (max response) is 9.55%.
As for `CN1C(=O)CC(C)(c2ccccc2)C1=O` (stereo not given), the activity (max response) is -10.7%.
Take `CCOC(=O)[C@H](CCc1ccccc1)N[C@@H](C)C(=O)N1C(=O)N(C)C[C@H]1C(=O)O`: the activity (max response) was 5.98%.
For `COC(=O)c1cc(S(N)(=O)=O)ccc1OC`, the activity (max response) was 6.75%.
For `NC(CSCC(=O)O)C(=O)O` (stereo not given), the activity (max response) was -12%.
Take `CC(C(=O)O)c1cccc(Oc2ccccc2)c1` (stereo not given): the activity (max response) is 9.95%.
In the case of `CC(C)(C)NCC(O)COc1cccc2c1CCC(=O)N2` (stereo not given), the activity (max response) was 3.97%.
In the case of `Cc1cc(NC(=O)C2=C(O)c3ccccc3S(=O)(=O)N2C)no1`, the activity (max response) was -0.835%.
On to `CCN[C@@H]1C[C@H](N)[C@@H](OC2OC(CN)=CCC2N)[C@H](O)[C@H]1O[C@H]1OC[C@](C)(O)[C@H](NC)[C@H]1O` (stereo not given in full), for which the activity (max response) is -2.24%.
As to `O=C(O)/C=C\C(=O)O`, the activity (max response) was 6.23%.
Take `CCOc1ccc(NC(=O)CC(C)O)cc1` (stereo not given): the activity (max response) is -9.31%.
For `CCS(=O)(=O)c1ccc(OC)c(C(=O)OC)c1`, the activity (max response) was 10.8%.
As to `C#CC(C)(CC)OC(=O)c1ccccc1C(=O)O` (stereo not given), the activity (max response) is 8.16%.
On to `CCCNC(=O)NS(=O)(=O)c1ccc(Cl)cc1`, for which the activity (max response) is -2.41%.
On the same count and under the same terms, then `CN1Cc2cc(C(=O)N3CCC(C4CCNCC4)CC3)ccc2NC(CC(=O)O)C1=O` (stereo not given), with 10.5%; and `CCOC(=O)OC(C)OC1=C(C(=O)Nc2ccccn2)N(C)S(=O)(=O)c2ccccc21` (stereo not given), with 1.88%.
Take `O=C(Oc1ccccc1C(=O)O)c1ccccc1O`: the activity (max response) is -2.11%.
On the same count and under the same terms, for `Nc1c2c(nc3ccccc13)CCCC2O` (stereo not given) the value was 13%; for `OCC(O)CN1CCN(c2ccccc2)CC1` (stereo not given), -5.47%; for `[O-][n+]1cccc(CO)c1`, 9.62%.
With `CC(C)(C)NCC(O)COc1cccc2c1C[C@H](O)[C@H](O)C2` (stereo not given in full), the activity (max response) is 9.63%.
As to `O=c1[nH]c(=O)n([C@H]2CCCO2)cc1F`, the activity (max response) is -5.11%.
Turning to `C[C@@]12C(=O)OC(=O)[C@]1(C)C1CCC2O1`, the Potency was 7.31 µM (active).
With `CC[C@H]1CN2CCc3cc(OC)c(OC)cc3[C@@H]2C[C@@H]1C[C@H]1NCCc2cc(OC)c(OC)cc21`, the Potency is 231 nM (active) and 447 nM (active).
As for `COc1ccc2c(c1)c1c3n2CCN(C)C3=NCC1`, the activity (max response) was 0.0191%.
Consider `CN1CCN(CC(=O)N2c3ccccc3C(=O)Nc3cccnc32)CC1`, for which the activity (max response) is -3%.
Regarding `CNCc1ccc(C)c(NC(=O)c2ccc(Nc3nc(-c4ccccc4)c4ccccc4n3)cc2)c1`, the Potency is 28.2 µM (active).
In the case of `O=C(NCCN1CCOCC1)c1ccc(Cl)cc1`, the activity (max response) is 1.07%.
Consider `O=C(O)[C@H](O)[C@@H](O)[C@H](O[C@@H]1O[C@H](CO)[C@H](O)[C@H](O)[C@H]1O)[C@H](O)CO`, for which the activity (max response) was 9.39%.
The same measure, in the same setting: then `Cc1coc2ccccc2c1=O`, with 19.3%.
Regarding `CCn1c(=O)c(-c2ccc(Cl)cc2Cl)cc2cnc(Nc3ccc(N4CCNCC4)c(F)c3)nc21`, the activity (max response) was -23.5%.
As to `NC(N)=NCCC[C@H](N)C(=O)O`, the activity (max response) was -3.82%.
Consider `O=C(O)CCCC[P+](c1ccccc1)(c1ccccc1)c1ccccc1`, for which the activity (max response) was 2%.
